From PubChem BioAssay AID488890 (Southern Research Specialized Biocontainment Screening …, 2010) come the findings set out here.

Out of some 320,000 compounds screened, about 1,300 (0.41%) were called active. About 3% were inconclusive and are not listed. The rule behind the calls is not given here. The list is a sample of the results. Results with a measured potency or affinity are listed apart.

The test can be described thus: growth inhibition of non-replicating M. tuberculosis (AID 488890).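 Note: plate controls were DMSO cells for no effect and high antibiotic wells for full effect.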 Conditions: Mycobacterium tuberculosis non-replicating, at 25 µM, stronger effect = higher value.
As a reminder, the inhibition is the drop in the measured response relative to a control, in per cent. Consider `Nc1cc(N)nc(SCC(=O)Nc2ccc3c(c2)OCO3)n1`, for which the inhibition was 2.02%.
The value for `CS(=O)(=O)Oc1ccc(/C=N/NC(=O)c2ccncc2)cc1` was 60.2%; that for `O=c1cc(-c2ccccc2)nc2nc(SCc3ccccc3)[nH]n12` was 60.3%.
With `O=C(CCn1c(=S)oc2ccccc21)Nc1ccccc1Br` the figure was -5.39%; with `O=C(O)c1ccc2c(c1)C(=O)N(NC(=O)c1ccccc1)C2=O`, -12.7%.
For `CCc1ccccc1NC(=O)COc1ccc2c(c1)OCO2`, the inhibition came to 65.4%.
With `COC(=O)c1ccc(NC(=O)COc2ccc3c(c2)OCO3)cc1` the figure was 79.3%; with `CC1=C(C(=O)Nc2ccccc2C(F)(F)F)C(c2sccc2C)NC(=S)N1` (stereo not drawn), -0.9%; with `Cn1c(=O)c(-c2ccccc2)c(O)c2ccccc21`, 23.1%.
The value for `COc1ccc(Oc2c(O)c3ccccc3n(C)c2=O)cc1` was 9.82%; that for `CCCCn1c(=O)c(C(=O)Nc2ccccc2C)c(O)c2ccccc21` was -11.7%.
With `CNC(=O)c1c(O)c2cccc3c2n(c1=O)CCC3`, the inhibition stood at 45.4%.
The value for `CCCCCCn1c(=O)c(C(=O)Nc2cccc(C)n2)c(O)c2ccccc21` was -13.9%; that for `CCCCCn1c(=O)c(C(=O)Nc2ccccc2)c(O)c2ccccc21` was 16.7%.
Consider `CCCCCn1c(=O)c(C(=O)Nc2ccccc2Cl)c(O)c2ccccc21`, for which the inhibition was -6.13%.
With `CCCCn1c(=O)c(C(=O)Nc2ccccc2)c(O)c2ccccc21` the figure was -12.7%; with `CCCCCn1c(=O)c(-c2nc3ccccc3[nH]2)c(O)c2ccccc21`, 1.53%; with `CC(C)NC(=O)c1c(O)c2cccc3c2n(c1=O)CCC3`, 11.9%.
The value for `CC1C/C(=N\NC(=O)c2ccc(NS(=O)(=O)c3ccc(Br)cc3)cc2)CC(C)(C)C1` (stereo not drawn) was -12.6%; that for `Cc1nc(CCNC(=O)COc2ccccc2)cs1` was -16%.
The value for `CCCC(=O)n1nc(-c2ccc(Cl)cc2)nc1SC` was 64.9%; that for `O=C(CSc1nnc(Nc2ccccc2)s1)Nc1ccc(S(=O)(=O)N2CCOCC2)cc1` was 6.81%.
Consider `Cc1cccc(N2CCN(C(=O)c3cc(=O)[nH]c4ccccc34)CC2)c1C`, for which the inhibition worked out at 24.4%.
`CCCC(C)C1c2c(c(C)c(C)oc2=O)Oc2c(C)c(C)oc(=O)c21` (stereo not drawn): the inhibition stood at 25.8%.
The value for `O=C1c2ccccc2C(=O)N1OS(=O)(=O)c1ccccc1` was 19%.
The value for `Cc1nn(C)cc1/C=N\NC(=O)c1ccc2c(c1)c(C)c(C)n2Cc1ccccc1` was -7.16%; that for `CCOc1ccccc1NC(=O)NCc1ccccc1F` was 13.2%; that for `COc1ccc(/C=N/NC(=O)c2cccc(NC(=O)c3ccccc3)c2)c(C(=O)O)c1OC` was 31.1%.
On to `Cc1c(CCC(=O)N[C@@H](C)C(=O)O)c(=O)oc2cc3occ(-c4ccccc4)c3cc12`, for which the inhibition was found to be 0.57%.
With `NS(=O)(=O)c1cc(C(=O)NCCc2ccccn2)ccc1Cl` the figure was 7.03%; with `Cc1ccc(/C=N/NC(=O)c2ccc(C(=O)N/N=C/c3ccc(C)s3)o2)s1`, -14.7%.
With `Cn1cccc1/C=N/NC(=O)c1cccnc1` the figure was 6.3%; with `Cc1ccsc1/C=N/NC(=O)c1ccc([N+](=O)[O-])cc1`, -7.45%; with `Cc1ccsc1/C=N/NC(=O)c1cccnc1`, -17.1%.
The value for `O=C(N/N=C/c1cccn1-c1ccccc1)c1ccncc1` was 52.4%.
For the compound `Cc1cccc(C)c1-n1c(C)cc(/C=N/NC(=O)c2ccncc2)c1C`, the inhibition came out at 78%.
With `Cc1ccc(-n2c(C)cc(/C=N/NC(=O)c3ccncc3)c2C)c(C)c1`, the inhibition came to 73.9%.
Take `Cc1ccc(/C=N/NC(=O)c2ccccn2)s1`: the inhibition was 59.8%.
As to `Nn1c(SCC(=O)NC2CCCCC2)nnc1-c1ccccc1F`, the inhibition came to 9.14%.
Consider `COC(=O)Nc1ccc(S(=O)(=O)N2CCCC(C(=O)Nc3cccc4c3OCCO4)C2)cc1` (stereo not drawn), for which the inhibition came to 17.4%.
In the case of `Cc1ccc(C(=O)N/C(=C/c2ccc(Cl)cc2)C(=O)Nc2cccc(C(=O)O)c2)cc1`, the inhibition was 17%.
The value for `Cc1cc(NC(=O)CCC(=O)N(CC(=O)NCC2CCCO2)c2ccc(C)c(C)c2)no1` (stereo not drawn) was -4.55%.
With `COc1nc(NCCO)nc(Nc2ccc([N+](=O)[O-])cc2)n1` the figure was -18%; with `CSc1ccc(CCNC(=O)C2CCCN(c3nn4c(=O)cc(C)nc4s3)C2)cc1` (stereo not drawn), 5.95%; with `CC1(C(O)(C#CCN2CCCCC2)c2ccccc2)CCCC1` (stereo not drawn), 3.27%.
For `Clc1ccc(Cl)c(-c2nc(-c3ccncc3)no2)c1`, the inhibition is -30.7%.
Consider `CCc1ccc(OCC(=O)N2CCN(c3ccccc3F)CC2)cc1`, for which the inhibition is 52.6%.
With `COC(=O)c1ccccc1NC(=O)COC(=O)c1cccnc1`, the inhibition came out at 2.43%.
With `Cc1cccc(CN2CCSCC2)c1` the figure was 21.4%; with `Cc1ccc(NC(=O)CNC(=O)c2ccc(C)s2)nc1`, -9.04%.
With `O=C(N/N=C/c1ccc(Br)s1)c1cccs1`, the inhibition was 79.8%.
Take `O=C(N/N=C\c1ccncc1)c1ccc(Br)s1`: the inhibition is 15.2%.
As to `Cc1ccc(/C=N/NC(=O)c2ccc(-c3ccccc3)cc2)o1`, the inhibition is 4.22%.
Regarding `O=C(N/N=C/c1cc(Br)cc(Br)c1O)c1ccncc1`, the inhibition worked out at 57.1%.
For the compound `O=C(N/N=C\c1cc(Br)cs1)c1ccncc1`, the inhibition was determined as 71.3%.
The value for `Cc1ccc(/C=N/NC(=O)c2cccnc2)s1` was 75.2%; that for `O=C(N/N=C/c1cc(Br)c(Br)o1)c1cccnc1` was 40.9%; that for `Cc1ccc(/C=N/NC(=O)c2cccnc2)o1` was 7.34%.
With `COc1cc(NS(=O)(=O)c2ccc(NC(=S)NC(=O)c3ccc(F)cc3)cc2)nc(OC)n1` the figure was 42.3%; with `CCn1c(CN2CCOCC2)nnc1SCC(=O)Nc1cccc(C)c1`, -3.97%; with `O=C(NCCC(=O)N1CCC2(CC1)NCCc1[nH]cnc12)c1ccc(Br)cc1`, 10.4%.
The value for `Cn1ncc2c(Nc3ccc(Br)cc3)nc(Nc3ccc(Br)cc3)nc21` was 9.77%; that for `O=C(N/N=C/c1cn(-c2ccccc2)nc1-c1cccs1)c1ccncc1` was 48.3%; that for `O=C(N/N=C/c1cn(-c2ccccc2)nc1-c1cc2ccccc2o1)c1ccncc1` was 42.8%.
In the case of `COc1ccc(N=C2NC(=O)C(CC(=O)NCCc3ccc(OC)c(OC)c3)S2)cc1` (stereo not drawn), the inhibition came to 14.1%.
Consider `CC(NC(=O)c1ccc2c(=O)n3c(nc2c1)CCC3)c1ccc(S(N)(=O)=O)cc1` (stereo not drawn), for which the inhibition is -7.93%.
`Cc1ccc(S(=O)(=O)N2CCCN(C(=O)c3cc4ccccc4[nH]3)CC2)cc1`: the inhibition came out at 11.2%.
With `COc1cccc(NC(=O)NNS(=O)(=O)c2ccc(OC)cc2OC)c1`, the inhibition is -16.4%.
With `Oc1c(C(c2ccccn2)N2CCCCC2)cc(Cl)c2cccnc12` (stereo not drawn) the figure was 75.4%.
Take `CN1CCN(C(c2cccnc2)c2ccc3cccnc3c2O)CC1` (stereo not drawn): the inhibition was found to be 28.6%.
With `CCCCOc1ccc(NC(=O)CSc2nnnn2C)cc1` the figure was 18.5%; with `Cn1cccc1/C=C1/C(=O)NC(=O)N(Cc2ccc(F)cc2)C1=O`, 74.5%; with `Cn1cccc1/C=C1\C(=O)NC(=O)N(Cc2ccccc2)C1=O`, 73%.
The value for `CC1CN(c2nc3ccccn3c(=O)c2C=O)CC(C)O1` (stereo not drawn) was 1.76%.
With `CCCn1nnc(NC(=O)c2ccc(-c3cccc(Cl)c3)o2)n1` the figure was 59.5%.
Turning to `CCn1nnc(NC(=O)c2ccc(-c3ccccc3[N+](=O)[O-])o2)n1`, the inhibition amounted to 9.81%.
With `CCn1nnc(NC(=O)c2ccc(Br)o2)n1` the figure was -5.58%.
With `CCn1nnc(NC(=O)Cc2ccc(Cl)cc2)n1` the figure was 11.1%.
With `CCCCc1ccc(-c2nc(-c3ccncc3)no2)cc1` the figure was 22.1%; with `Cc1ccc(NC(=O)c2ccccc2)cc1`, 25.8%; with `CC1=C(C(=O)Nc2ccccc2)S(=O)(=O)CCO1`, 68.2%.
Take `CCOc1cc(C(=O)Nc2cc(=O)n(C)c(=O)n2C)cc(OCC)c1OCC`: the inhibition worked out at 1.17%.
With `Cc1cc(Cl)ccc1C(=O)C1CCCN(C(=O)c2cc(C(C)C)no2)C1` (stereo not drawn) the figure was 45.6%; with `CCc1ccccc1NC(=O)N1CCc2ccccc2C1`, -17.5%.
The value for `CCCCNC(=O)N1CCc2[nH]c3ccccc3c2C1` was 5.76%; that for `COC(=O)C1=NN(C(=O)c2ccccc2)C(O)(c2ccc([N+](=O)[O-])cc2)C1` (stereo not drawn) was 21.5%; that for `Cc1cn(C(=O)c2cccc(Br)c2)c(C)n1` was -0.97%.
With `CCOC(=O)N1N=C(C)CC1(O)c1ccccc1` (stereo not drawn) the figure was -14.8%; with `CCOC(=O)C1=NN(C(=O)c2ccccc2)C(O)(c2ccc(C)cc2)C1` (stereo not drawn), 73.7%.
`COC(=O)C1=NN(C(=O)c2ccc(Cl)cc2)C(O)(c2ccccc2)C1` (stereo not drawn): the inhibition turned out to be 79.6%.
The value for `COC(=O)C1=NN(C(=O)c2cccc(Br)c2)C(O)(c2ccc(Cl)cc2)C1` (stereo not drawn) was 75.6%; that for `OCCC1CN(Cc2nc3ccccc3s2)CCN1C1CCCC1` (stereo not drawn) was -3.44%.
The value for `O=C(CSc1nnc2ccccn12)N1CCc2ccccc2C1` was -9.62%; that for `Cc1ccccc1CN1C(=O)/C(=C\c2ccc(C(=O)NCCN3CCOCC3)cc2)Sc2ccccc21` was 34.3%; that for `O=C(COC(=O)c1cccnc1Cl)Nc1cc(S(=O)(=O)N2CCOCC2)ccc1Cl` was -5.03%.
As for `O=C(CC1CCCCC1)NCC1CCCO1` (stereo not drawn), the inhibition came to 69.3%.
For `Cc1ccc(N(Cc2cc3ccc(C)cc3[nH]c2=O)S(=O)(=O)c2ccccc2)c(C)c1`, the inhibition was determined as 3.45%.
The value for `CCCCOC(=O)C1CCCC(C)N1` (stereo not drawn) was 0.64%; that for `CCCCOC(=O)C1CCC[C@@H](C)N1` (stereo partly drawn) was -6.13%; that for `Cc1ccc(NC(=O)COC(=O)CN2C(=O)C3CCCCC3C2=O)cc1S(=O)(=O)N1CCOCC1` (stereo not drawn) was 6.8%.
With `O=C(N/N=C/c1cc([N+](=O)[O-])ccc1O)NC12CC3CC(CC(C3)C1)C2` the figure was 54.2%; with `O=C1NCCCC1C(=O)N/N=C/c1cc([N+](=O)[O-])ccc1O` (stereo not drawn), 15.8%; with `O=C(N/N=C/c1cc([N+](=O)[O-])ccc1O)C1C2CCCCC21` (stereo not drawn), 77.2%.
With `CCNC(=O)C(=O)N/N=C/c1cc([N+](=O)[O-])ccc1O` the figure was 27.1%; with `CC1(C)Cc2nc3sc(C(N)=O)c(N)c3cc2CO1`, -3.96%.
Turning to `O=C(CCC1CCCC1)NCCCNC(=O)CCC1CCCC1`, the inhibition came out at 72.8%.
The value for `Cc1nc([N+](=O)[O-])c(Sc2nc3ccccc3n2C)n1Cc1ccccc1` was 70.5%; that for `C=C(C)C(=O)Nc1cccc(C2=NOC3(C2)C[C@H](C(N)=O)N(C(=O)CC#N)C3)c1` (stereo partly drawn) was -3.19%; that for `CCCCCCCCCn1cc(C(C)=O)c(=O)[nH]c1=O` was 71.1%.
In the case of `CCCCCCCCn1cc(C(C)=O)c(=O)[nH]c1=O`, the inhibition stood at 79.8%.
With `COc1ccc(-n2nc(C(=O)NCC(=O)O)c3ccccc3c2=O)cc1` the figure was -2.99%; with `COc1ccc(NC(=O)Nc2cccc(NC(C)=O)c2)c(OC)c1`, 15.4%.
As for `COCCNc1nnc(SCC(=O)NNC(=O)c2ccccc2)s1`, the inhibition is -9.33%.
